Laboratory results reported in PubChem BioAssay (Tox21).
Results filed as inconclusive are left out. Active and inactive are the calls of the source. Unless noted, calls follow the shape of the dose curve; as a rule, active = well fitted curve in the direction sought with a large enough effect in the repeat runs; inconclusive = weak or mixed curves; inactive = no such curve, though single readings can be large; an effect the other way counts as inactive or inconclusive.

How the values were obtained:
[1] = A CellTox Green Cytotoxicity Assay to monitor cytotoxicity in HEK293 cells - 32 hour (AID 1224881); also: nearly all actives have a fitted effect of over 40% in size; also: potency is read from the fitted curve at half-maximal effect
How it was run: (§1)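 Each value comes from one timepoint of a single continuous run in which HEK293 cells with CellTox Green were exposed to compound for up to 40 h at 37 C, dye fluorescence rising with cell death.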

[2] = A CellTox Green Cytotoxicity Assay to monitor cytotoxicity in HepG2 cells - 0 hour (AID 1224882); also: nearly all actives have a fitted effect of over 35% in size
How it was run: (§2)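 Continuous culture of HepG2 cells with a membrane-impermeant DNA dye; rising fluorescence marks dead cells. Compound exposure lasted up to 40 h at 37 C, with reads every 8 h from 0 h.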

[3] = A CellTox Green Cytotoxicity Assay to monitor cytotoxicity in HepG2 cells - 32 hour (AID 1224883); also: nearly all actives have a fitted effect of over 50% in size; also: potency is read from the fitted curve at half-maximal effect
How it was run: as §2

[4] = A CellTox Green Cytotoxicity Assay to monitor cytotoxicity in HEK293 cells - 8 hour (AID 1224884); also: nearly all actives have a fitted effect of over 35% in size; also: potency is read from the fitted curve at half-maximal effect
How it was run: as §1

[5] = qHTS RealTime-Glo MT Cell Viability Assay in HepG2 cells - 16 hour (AID 1224885); also: nearly all actives have a fitted effect of over 50% in size; also: potency is read from the fitted curve at half-maximal effect
How it was run: (§3)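 HepG2 cells were seeded at 600 cells/well together with NanoLuc luciferase and a cell-permeant prosubstrate, preincubated 5 h at 37 C/5% CO2, then pin-dosed with compounds in DMSO. Nonlytic luminescence from viable cells was read at each time point.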

[6] = qHTS RealTime-Glo MT Cell Viability Assay in HEK293 cells - 24 hour (AID 1224886); also: nearly all actives have a fitted effect of over 50% in size; also: potency is read from the fitted curve at half-maximal effect
How it was run: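 HEK293 cells were seeded at 600 cells/well together with NanoLuc luciferase and cell-permeant prosubstrate, preincubated 5 h at 37 C/5% CO2, then given compound in DMSO by pintool. Luminescence from viable-cell prosubstrate reduction was read repeatedly over 40 h.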

[7] = qHTS RealTime-Glo MT Cell Viability Assay in HEK293 cells - 8 hour (AID 1224887); also: nearly all actives have a fitted effect of over 50% in size; also: potency is read from the fitted curve at half-maximal effect
How it was run: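 qHTS format; HEK293 cells with NanoLuc/prosubstrate reagent, 37 C/5% CO2 for 5 h pre-dosing; compounds 23 nL in DMSO; luminescence at each time point reflects viable cells.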

[8] = A CellTox Green Cytotoxicity Assay to monitor cytotoxicity in HEK293 cells - 16 hour (AID 1224888); also: nearly all actives have a fitted effect of over 35% in size; also: potency is read from the fitted curve at half-maximal effect
How it was run: as §1

[9] = qHTS RealTime-Glo MT Cell Viability Assay in HepG2 cells - 0 hour (AID 1224889); also: nearly all actives have a fitted effect of over 50% in size; also: potency is read from the fitted curve at half-maximal effect
How it was run: as §3

[10] = A CellTox Green Cytotoxicity Assay to monitor cytotoxicity in HepG2 cells - 8 hour (AID 1224890); also: nearly all actives have a fitted effect of over 45% in size; also: potency is read from the fitted curve at half-maximal effect
How it was run: as §2

[11] = qHTS assay to identify small molecule antagonists of the estrogen receptor alpha (ER-alpha) signaling pathway using the BG1 cell line in the presence of 0.1 nM 17-beta-estradiol - cell viability counter screen (AID 1259241); also: nearly all actives have a fitted effect of over 40% in size; also: potency is read from the fitted curve at half-maximal effect
How it was run: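 The cell line endogenously expresses full-length ER-alpha and carries four EREs driving luciferase. Cells are cultured 5 days hormone-free, treated 22 hr with compounds and 0.1 nM estradiol, then viability is read by fluorescence.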

[12] = qHTS assay to identify small molecule antagonists of the androgen receptor (AR) signaling pathway using the MDA cell line in the presence of 0.5 nM R1881 - cell viability counter screen (AID 1259242); also: nearly all actives have a fitted effect of over 45% in size; also: potency is read from the fitted curve at half-maximal effect
How it was run: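 Fluorescence from CellTiter-Fluor, which reports protease activity of live cells, was read 30 min after reagent addition to MDA-kb2 cells that had been incubated 16 hr with compound and 0.5 nM R1881.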

[13] = target: Estrogen receptor (Homo sapiens) (UniProt P03372); assay: qHTS assay to identify small molecule antagonists of the estrogen receptor alpha (ER-alpha) signaling pathway using the BG1 cell line in the presence of 0.1 nM 17-beta-estradiol (AID 1259244); also: nearly all actives have a fitted effect of over 50% in size; also: potency is read from the fitted curve at half-maximal effect
How it was run: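 Quantitative high-throughput screen in VM7Luc4E2 cells: compound plus 0.1 nM E2 (final), 22 h, 37C, 5% CO2; ONE-Glo added, 30 min room temperature, luminescence measured.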

[14] = qHTS assay to identify small molecule phospholipidosis (PLD) inducers (AID 1259344; active = well fitted curve in the direction sought with a large enough effect; an effect the other way counts as inactive or inconclusive)
How it was run: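 Fluorescent phospholipid staining (LipidTOX Red) measured by automated microscopy in fixed HepG2 cells after 24 h treatment; nuclei counterstained with Hoechst 33342; amiodarone as reference inducer.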

[15] = qHTS assay to identify small molecule HDAC inhibitors (AID 1259364); also: top concentration of the series differs between compounds; nearly all actives have a fitted effect of over 45% in size
How it was run: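 Endogenous HDAC class I/II activity was measured in wild-type HCT-116 cells by HDAC-Glo luminescence after 2 h compound treatment.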

[16] = qHTS assay to identify small molecule HDAC inhibitors - cell viability counter screen (AID 1259365); also: nearly all actives have a fitted effect of over 50% in size; also: potency is read from the fitted curve at half-maximal effect
How it was run: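 Viability readout: CellTiter-Glo luminescence. Wild-type HCT-116 cells, 2hr compound treatment following overnight attachment at 37 C.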

[17] = qHTS assay to identify small molecule agonists of the sonic hedgehog signaling (Shh) pathway - cell viability counter screen (AID 1259366); also: nearly all actives have a fitted effect of over 50% in size; also: potency is read from the fitted curve at half-maximal effect
How it was run: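 Viability measured fluorometrically (CellTiter-Fluor, 1hr, 37C) in 3T3 Gli1-Luc reporter cells after 23hr compound exposure within a 24hr incubation at 37C/5% CO2.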

[18] = qHTS assay to identify small molecule antagonists of the sonic hedgehog signaling (Shh) pathway - cell viability counter screen (AID 1259367); also: nearly all actives have a fitted effect of over 55% in size; also: potency is read from the fitted curve at half-maximal effect
How it was run: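 Using CellTiter-Fluor, viability of Gli1-Luc reporter 3T3 cells is read by fluorescence in the wells used for the Shh luciferase assay. Treatment lasts 23 hr with conditioned medium, then reagent 1 hr at 37C.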

[19] = target: Androgen receptor (Homo sapiens) (UniProt P10275); assay: qHTS assay to identify small molecule antagonists of the androgen receptor (AR) signaling pathway using the MDA cell line in the presence of 0.5 nM R1881 (AID 1259243); also: nearly all actives have a fitted effect of over 50% in size; also: potency is read from the fitted curve at half-maximal effect
How it was run: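 Inhibition of R1881 (0.5 nM final) induced reporter signal was measured in human MDA-kb2 cells; note the MMTV promoter also responds to GR. Exposure lasted 16 hr at 37C.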

[20] = qHTS assay to identify small molecule agonists of the sonic hedgehog signaling (Shh) pathway (AID 1259368; calls by dose curve;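 also: NIH/3T3-derived 3T3Gli1-Luc cells carrying a stable Gli1-driven firefly luciferase reporter; series mostly up to about 92 µM; nearly all actives have a fitted effect of over 15% in size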)
How it was run: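 Luminescent signal was taken as a measure of Gli1-controlled luciferase expression in stably transfected NIH/3T3-derived cells that had been treated for 24 hr with compounds delivered in DMSO.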

Measured: Potency

Chain of Androgen receptor (Homo sapiens) (P10275 whole entry, looked up): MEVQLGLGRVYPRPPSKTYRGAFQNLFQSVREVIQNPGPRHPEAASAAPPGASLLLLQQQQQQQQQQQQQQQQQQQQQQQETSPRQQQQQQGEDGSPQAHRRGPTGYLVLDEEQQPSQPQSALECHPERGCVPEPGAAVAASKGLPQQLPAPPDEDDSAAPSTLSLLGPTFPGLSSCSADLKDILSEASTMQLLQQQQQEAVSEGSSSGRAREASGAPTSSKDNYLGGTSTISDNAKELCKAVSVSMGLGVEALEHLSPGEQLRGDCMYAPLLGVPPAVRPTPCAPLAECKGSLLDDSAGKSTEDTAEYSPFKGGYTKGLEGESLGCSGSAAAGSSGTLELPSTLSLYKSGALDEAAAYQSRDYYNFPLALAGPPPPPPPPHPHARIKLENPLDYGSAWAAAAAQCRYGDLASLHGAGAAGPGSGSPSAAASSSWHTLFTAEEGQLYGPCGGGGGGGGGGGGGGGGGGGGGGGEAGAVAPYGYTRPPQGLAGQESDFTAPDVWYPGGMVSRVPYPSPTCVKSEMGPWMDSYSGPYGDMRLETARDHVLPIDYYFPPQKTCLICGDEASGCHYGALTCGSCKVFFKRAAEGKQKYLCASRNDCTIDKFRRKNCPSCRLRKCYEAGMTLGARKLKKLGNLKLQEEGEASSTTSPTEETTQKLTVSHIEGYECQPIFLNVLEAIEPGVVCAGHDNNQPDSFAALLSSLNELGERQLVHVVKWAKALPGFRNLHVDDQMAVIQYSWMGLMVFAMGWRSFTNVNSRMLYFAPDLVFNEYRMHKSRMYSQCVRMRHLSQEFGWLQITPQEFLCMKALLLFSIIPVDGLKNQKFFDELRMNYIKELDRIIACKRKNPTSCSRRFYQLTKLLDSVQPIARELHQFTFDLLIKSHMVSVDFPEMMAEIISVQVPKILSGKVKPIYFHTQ
Chain of Estrogen receptor (Homo sapiens) (P03372 whole entry, looked up): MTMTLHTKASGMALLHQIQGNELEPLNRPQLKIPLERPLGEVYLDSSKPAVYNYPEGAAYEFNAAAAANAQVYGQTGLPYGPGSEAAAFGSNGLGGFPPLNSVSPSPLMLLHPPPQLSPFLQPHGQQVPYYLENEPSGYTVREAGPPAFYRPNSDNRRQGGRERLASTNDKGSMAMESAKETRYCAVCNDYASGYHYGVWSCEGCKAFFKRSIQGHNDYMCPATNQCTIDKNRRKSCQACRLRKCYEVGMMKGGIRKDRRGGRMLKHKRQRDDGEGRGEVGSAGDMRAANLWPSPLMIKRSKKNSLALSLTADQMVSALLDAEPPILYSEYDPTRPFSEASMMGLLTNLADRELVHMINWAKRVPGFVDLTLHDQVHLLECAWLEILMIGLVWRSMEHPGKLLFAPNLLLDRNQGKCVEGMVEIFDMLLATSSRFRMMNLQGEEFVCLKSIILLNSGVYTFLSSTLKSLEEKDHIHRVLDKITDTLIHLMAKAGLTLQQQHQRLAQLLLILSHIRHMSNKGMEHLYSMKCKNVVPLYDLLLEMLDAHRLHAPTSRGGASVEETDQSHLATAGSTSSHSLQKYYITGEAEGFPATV

CCOCCOC(C)=O
not listed: [19] | [20]
inactive: all other assays above

N#CCc1ccc(Cl)cc1
not listed: [14] | [17] | [19] | [20]
inactive: all other assays above

Cc1ccc(CCl)cc1
not listed: [14]
inactive: all other assays above

SCc1ccco1
not listed: [14] | [19]
inactive: all other assays above

CCC(C)(C)C(=O)OC1=C(c2ccc(Cl)cc2Cl)C(=O)OC12CCCCC2
active: [9] 34.7 µM
not listed: [14]
inactive: all other assays above

C[C@@H]1CC[C@@]2(OC1)O[C@H]1[C@@H](O)[C@H]3[C@@H]4CC[C@H]5C[C@@H](O[C@@H]6O[C@H](CO)[C@H](O[C@@H]7O[C@H](CO)[C@@H](O)[C@H](O[C@@H]8OC[C@@H](O)[C@H](O)[C@H]8O)[C@H]7O[C@@H]7O[C@H](CO)[C@@H](O)[C@H](O[C@@H]8O[C@H](CO)[C@@H](O)[C@H](O)[C@H]8O)[C@H]7O)[C@H](O)[C@H]6O)[C@H](O)C[C@]5(C)[C@H]4CC[C@]3(C)[C@H]1[C@@H]2C
active: [1] 1.64 µM | [3] 11.6 µM | [4] 4.63 µM | [5] 18.4 µM | [6] 11.6 µM | [7] 6.55 µM | [8] 4.63 µM | [9] 23.2 µM | [10] 13.1 µM | [11] 29 µM | [12] 23 µM | [19] 14.5 µM | [13] 57.8 µM | [16] 29 µM | [17] 32.5 µM | [18] 32.5 µM
inactive: [2] | [15] | [20]

COP(N)(=S)OC
not listed: [14] | [17]
inactive: all other assays above

CCSC(C)CC1CC(=O)C(/C(CC)=N/OC/C=C/Cl)=C(O)C1 (centres undefined)
not listed: [14]
inactive: all other assays above

O=C(NC(=O)c1c(F)cccc1F)Nc1cc(Cl)c(OC(F)(F)C(F)F)c(Cl)c1
not listed: [14] | [17]
inactive: all other assays above

CN(CCCC(O)c1cccnc1)N=O (centres undefined)
not listed: [14]
inactive: all other assays above

CC(C)C(=O)Cl
not listed: [13] | [14]
inactive: all other assays above

C[C@@H]1O[C@@H](O[C@@H]2C=C3CC[C@@H]4[C@H](CC[C@]5(C)[C@@H](c6ccc(=O)oc6)CC[C@]45O)[C@@]3(C)CC2)[C@H](O)[C@H](O)[C@H]1O
active: [6] 0.0301 µM
not listed: [13] | [14] | [15] | [20]
inactive: all other assays above

COS(=O)(=O)c1ccc(C)cc1
not listed: [14] | [15] | [20]
inactive: all other assays above
